An excerpt weighted towards active compounds, which were near 5.3% of everything screened.
Tau FP inhib: tau fibrillization inhibition (FP); P10636; K18 P301L tau heparin fibrillization, Alexa594 FP, 6 h; Potency, µM (top dose mostly 57.7 µM), for the others: at the highest dose activity, negative = inhibition, hits mostly inhibitors; 280,000 tested, 0.39% active; further: potency means the concentration at half of the fitted maximal effect; nearly all actives have a fitted effect of over 55% in size
Target sequence (P10636 561-689 P618L limits assumed): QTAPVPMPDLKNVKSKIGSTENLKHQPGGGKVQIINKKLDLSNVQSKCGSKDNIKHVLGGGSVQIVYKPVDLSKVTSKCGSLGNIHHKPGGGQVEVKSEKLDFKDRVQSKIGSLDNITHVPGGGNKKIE
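Quantitative HTS format: compounds meet 15 uM recombinant K18 P301L tau and Alexa 594-tau tracer in 100 mM sodium acetate pH 7; 20 uM heparin triggers fibrillization at 37 C over 6 hr; FP gives the signal.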
Sfp PPTase inh: inhibitors of Bacillus subtilis Sfp phosphopantetheinyl transferase; Biochemical Sfp PPTase activity, qHTS; Potency, µM, for the others: largest response in the series, negative = inhibition, actives largely listed as inhibitors; 310,000 tested, 3.5% active;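 further: the enzyme is Sfp with the accession as filed and its product quenches rhodamine fluorescence; potency means the concentration at half of the fitted maximal effect; 0% = enzyme reaction without inhibitor and -100% = no enzyme wells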
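After 15 min at room temperature with compound, 15 nM Sfp received 5 uM rhodamine-CoA plus 12.5 uM BHQ-2-ybbR (50 mM Hepes pH 7.6, 10 mM MgCl2). Rate came from the fluorescence difference over 30 min, ex 525/em 598 nm.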
FBPA coupling cs: inhibits coupling enzyme system, counter-screen for aldolase hits. activity change, negative = inhibition, % at 58.2 µM, hits read low. 290,000 tested, 0.67% active. coupling enzyme system counterscreen, AmpLite Red fluorescence. AID 2472; in the data active means activity change below about -30%
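Fluorescence at 525 nm excitation and 598 nm emission measured inhibition of the coupled detection system without aldolase. Compounds (at 57.5 uM final) were preincubated 10 min at room temperature with coupling enzyme reagent before a 20 min substrate/AmpLite Red step.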
Tau ThT inhib: inhibitors of human tau fibril formation, thioflavin T binding | Potency, µM (highest dose often 57.4 µM), inactives show at the highest dose activity, negative = inhibition, usual class: inhibitors | recombinant tau K18 P301L, heparin-induced fibrillization, ThT fluorescence | 270,000 tested, 2.1% active | AID 1460 | P10636; further: potency means the concentration at half of the fitted maximal effect; nearly all actives have a fitted effect of over 55% in size
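Heparin-induced fibrillization of the P301L-mutant K18 repeat-domain fragment of human tau was followed by ThT binding in quantitative high-throughput format.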
Tau fluor cs: counter-screen for tau fibril formation inhibitors; 280,000 tested, 0.93% active; Potency, µM (titrated, usually from 57.7 µM), for inactives: at the highest dose activity change, negative = decrease; tau K18 P301L (four-repeat tau fragment) Alexa594 fluorescence, heparin fibrillization; further: potency means the concentration at half of the fitted maximal effect; nearly all actives have a fitted effect of over 55% in size
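Human K18 P301L tau (15 uM unlabeled plus 0.24 uM Alexa 594-labeled, final) in 100 mM sodium acetate pH 7 was mixed with compound and 20 uM heparin and incubated 6 hr at 37 C.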
JMJD2E inh: inhibitors of human JMJD2E histone demethylase; Potency, µM (doses to about 57.1 µM), for the others: at the highest dose activity change, negative = inhibition, actives largely listed as inhibitors; JMJD2E catalytic domain, FDH-coupled NADH fluorescence (FDH is formaldehyde dehydrogenase); 230,000 tested, 1.6% active; active means well fitted inhibition curve with a large enough effect, not every such curve was filed as active; inconclusive means small, poorly fitted or top-dose-only effect, or another doubt; inactive means no such curve, though single readings can be large or run the other way;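 further: potency means the concentration at half of the fitted maximal effect; 0% = wells with enzyme and -100% = buffer wells without enzyme; nearly all actives have a fitted effect of over 50% in size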
Target sequence (B2RXH2 1-337 limits assumed): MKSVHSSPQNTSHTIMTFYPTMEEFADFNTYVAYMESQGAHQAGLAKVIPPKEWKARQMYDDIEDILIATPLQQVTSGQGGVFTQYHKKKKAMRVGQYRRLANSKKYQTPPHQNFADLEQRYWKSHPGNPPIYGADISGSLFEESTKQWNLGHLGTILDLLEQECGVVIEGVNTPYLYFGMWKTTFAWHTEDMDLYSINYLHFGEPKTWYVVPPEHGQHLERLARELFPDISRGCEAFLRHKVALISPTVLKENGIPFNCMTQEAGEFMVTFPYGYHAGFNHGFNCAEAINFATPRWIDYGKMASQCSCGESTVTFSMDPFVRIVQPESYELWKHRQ
Numbers without * were called inactive; ? = inconclusive; · = no result given; [ ] = dose if it differs, or a comment. Unless noted, the call rests on the fitted dose curve; in most records, active means well fitted curve in the direction sought with a large enough effect; inconclusive means small, poorly fitted or top-dose-only effect, or another doubt; inactive means no such curve, though single readings can be large; an effect the other way counts as inactive or inconclusive. Unless noted, on the % scale 0 is the no-effect control and ±100 the full control effect.

SMILES	Tau FP inhib	Sfp PPTase inh	FBPA coupling cs	Tau ThT inhib	Tau fluor cs	JMJD2E inh
CCCCN(CCCC)C(=O)c1c[nH]c2ccc(S(=O)(=O)Nc3cccc(Cl)c3C)cc2c1=O	-9%	·	·	-10%	?	·
CCc1c(C)sc(NC(=O)c2noc(C)c2[N+](=O)[O-])c1C#N	-7%	50µM*	-5	?	-18%	-9%
Cc1ccc(-n2ncc3c(Nc4cccc(Cl)c4)ncnc32)c(C)c1	25µM*	·	·	3%	?	·
Cc1ccc(C)c(NC(=O)c2cc(=O)c3cc(C)cc(C)c3o2)c1	-1%	·	·	1%	3%	·
Cc1ccc(Nc2nc(C)cs2)cc1	7%	22µM*	0	3%	9%	-4%
COc1ccc(/C=C2\SC(=S)N(CC3CCCO3)C2=O)cc1 (stereo unspecified)	-10%	-4%	-3	?	-27%	-5%
Nc1ccc(-c2nc3ccc(-c4nc5ccc(N)cc5[nH]4)cc3[nH]2)cc1	10%	?	1	13µM*	13µM*[quencher]	?
Cc1ccc(N=Nc2ccc(N)cc2C)c(S(N)(=O)=O)c1	15%	?	2	14µM*	?	?
CCn1c(CCn2c3ccccc3c3ccccc32)n[nH]c1=S	1%	?	-4	-5%	-15%	?
COc1ccc(NC(=O)N2CCN(c3ccc([N+](=O)[O-])cc3)CC2)cc1	5%[2.34 µM]	6%	1	-1%	-8%	16%
CCc1cc(-c2n[nH]c(C)c2-c2ccccc2Cl)c(O)cc1OC	·	12%	-35*	·	·	·
O=C(CCCc1c[nH]c2ccccc12)Nc1ccc2ccccc2c1	?	6%	-3	?	8.9µM*[quencher]	7%
Cc1snc(SCC(=O)c2ccc([N+](=O)[O-])cc2)c1C#N	?	20µM*	-2	14µM*	-26%	4.5µM*
CCC(=O)Nc1sc2c(c1C#N)CC(C)(CC)OC2 (stereo unspecified)	0%	56µM*	1	0%	-1%	-1%
O=[N+]([O-])c1ccccc1N/N=C/c1c[nH]c2ccccc12	-15%	7%	-6	3.2µM*	3.5µM*[quencher]	0%
CCCC/C=C/[C@H](c1ccccc1)[C@H](CO)Cc1ccc([N+](=O)[O-])cc1	·	11%	-6	·	·	·
COc1cc2c(cc1OC)C(c1ccc(-c3ccc(Cl)cc3Cl)o1)=NCC2	3%	28µM*	0	?	-11%	-2%
CC(=O)Nc1ccc(C(=O)Nc2ccc3c(c2)N(C2CCCC2)C(=O)c2ccccc2S3)cc1	13µM*	·	·	13%	?	·
O=C(Nc1ccc(F)cc1)Nc1csc2c1CCCC2	-16%	·	·	?	7.1µM*[quencher]	·
C=C(CCC12O[C@H](C(=O)O)[C@@](O)(C(=O)O)[C@](C(=O)O)(O1)[C@H](OC(=O)/C=C/[C@@H](C)C[C@@H](C)CC)[C@H]2O)[C@@H](OC(C)=O)[C@H](C)Cc1ccccc1	10%	?	7	?	-3%	·
Cc1ccc(-c2noc(CCC(=O)N(C)c3ccccc3C)n2)cc1	7%	50µM*	1	-10%	-2%	-11%
Clc1ccc(/C=N/c2c(-c3ccc(Cl)cc3)nc3n2CCS3)cc1	15%	9%	0	?	?	7%
Cc1ccc(C2NC(=O)c3c(sc4c3CCN(C)C4)N2)o1 (stereo unspecified)	-14%	?	-11	?	-5%	?
COc1ccc(NC(=O)Cn2c(SCc3cc(C)ccc3C)nc3ccncc32)c(OC)c1OC	-8%	·	·	?	8.9µM*[quencher]	·
Cc1nc2c(=O)[nH]c(=S)n(C)c2nc1C	-15%	4.5µM*	-4	?	0%	3%
SMILES	Tau FP inhib	Sfp PPTase inh	FBPA coupling cs	Tau ThT inhib	Tau fluor cs	JMJD2E inh
O=C(Nc1ccc(Nc2ccccc2)cc1)C(Cl)(Cl)Cl	7%	-25%	0	?	7.9µM*[quencher]	1%
O=C1C(NS(=O)(=O)c2cccs2)=C(N2CCN(Cc3ccccc3)CC2)C(=O)c2ccccc21	-12%	6%	-28	16µM*	?	-8%
CCOC(=O)N1CCc2c(sc(NCc3cccc(F)c3)c2C(=O)Nc2ccc(OCC)cc2)C1	-9%	·	·	?	?	·
COCc1cc(=O)[nH]c(=S)[nH]1	3%	13µM*	0	?	-19%	8%
O=C(O)c1cc(-c2ccc(/C=C3\NC(=O)N(c4ccccc4)C3=O)o2)ccc1Cl	-17%	79µM*	-14	?	-25%	?
COc1ccc(-c2noc(N(c3cccc(Cl)c3)c3nc(-c4ccc(OC)c(OC)c4)no3)n2)cc1OC	2%	·	·	9%	9%	·
COc1ccccc1Cn1ccn(Cc2c(F)cccc2Cl)c(=O)c1=O	-9%	·	·	-1%	-29%	·
CCC(C(=O)NC1CCCCC1)n1nc(C)c2sc3ccccc3c2c1=O (stereo unspecified)	-10%	·	·	-3%	-14%	·
CCOC(=O)c1c(NC(=O)CSc2ccccc2C(=O)O)sc(C)c1C	-5%	5%	1	11%	7%	-3%
COc1cc(OC)c(NC(=O)N2CC=C(c3c[nH]c4ccccc34)CC2)cc1Cl	?	·	·	?	7.9µM*[quencher]	·
Oc1nc(Nc2ccc(Cl)cc2Cl)sc1/C=C1\C=Nc2ccccc21	9%	?	-1	8.9µM*	?	1%
Cc1ccc(S(=O)(=O)c2c(N)n(/N=C/c3ccco3)c3nc4ccccc4nc23)cc1C	?	-9%	4	16µM*	?	?
COC(=O)c1cc2occc2n1Cc1nc(-c2cccc(Br)c2)oc1C	-3%	·	·	3%	-11%	·
COc1ccc(OC)c(NC(=O)CSC2=Nc3ccccc3C3=NC(CC(=O)NCc4ccc5c(c4)OCO5)C(=O)N23)c1 (stereo unspecified)	?	·	·	?	-16%	·
Cc1cc(N/N=C/c2ccc(F)cc2)nc(NCc2ccccc2)n1	-17%	16µM*	-8	-18%	?	-7%
CCOc1ccc(Nc2nc3cc(S(=O)(=O)N(CC)CC)ccc3o2)cc1	10%	8.9µM*	-1	?	?	-13%
Brc1ccc(Nc2nc(-c3cccnc3)cs2)cc1	10%	45µM*	-2	?	?	-8%
O=C1CC(c2nnc(Cc3ccc(F)cc3Cl)o2)CN1c1ccccc1 (stereo unspecified)	-4%	·	·	2%	-7%	·
C/C(=N\Nc1ncc(Cl)cc1Cl)c1ccc(N2CCOCC2)cc1	11%	25µM*	1	?	-13%	2%
S=C(Nc1ccc2nsnc2c1)N1CCCC1	?	14µM*	-25	25µM*	-19%	?
Cc1ccn2c(NC3CCCC3)c(-c3ccccn3)nc2c1	8%	-7%	-7	-11%	-28%	1%

Screening data deposited in PubChem BioAssay by National Center for Advancing Translational Sciences (NCATS).
